# Inconclusive results are not listed. Activity calls are given as the source filed them. The calls were made as follows, unless noted: active = hit-call score of the fitted dose curve at least 0.9, where 1 is the maximum; inconclusive = response in the unintended direction; inactive = score below 0.9.
# Assays:
# [1] = target: rat Opioid Receptor, Non-selective Binding, Oprm1 (gene 25601) (UniProt P33535); assay: NVS_GPCR_rOpiate_NonSelective: NovaScreen (NVS) G Protein-Coupled Receptor Assay for rat Opioid Receptor, Non-selective Binding (AID 2283318)
# Procedure, shortened: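 Filter-based radioligand displacement using rat forebrain membrane preparations, measured 1.5 h post-dosing. Single-concentration duplicate screen at 25 uM, follow-up in concentration series; activity taken as signal loss relative to DMSO.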
# [2] = target: Sodium channel protein type 1 subunit alpha (Rattus norvegicus) (UniProt P04774); assay: NVS_IC_rNaCh_site2: NovaScreen (NVS) Ion Channel Assay for rat Sodium Channel, Site 2 (NaCh) (AID 2283322);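 also: hit means loss of radioligand binding signal relative to DMSO so AC50 marks displacement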
# Procedure, shortened: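 Initial duplicate single-point testing at 25 uM, followed by concentration-response runs for actives. Binding of radioligand to rat forebrain membranes quantified after 1 h via filter-based radiodetection.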
# [3] = target: human Serotonin, 5-Hydroxytryptamine Receptor 3 (5HT3), HTR3A (gene 3359) (UniProt P46098); assay: NVS_LGIC_h5HT3: NovaScreen (NVS) Ligand-Gated Ion Channel Assay for human Serotonin, 5-Hydroxytryptamine Receptor 3 (5HT3) (AID 2283325)
# Procedure, shortened: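 Initially tested at 25 uM in duplicate, then up to 50 uM in concentration-response for actives, compounds competed with a radioligand for HEK293-derived human 5-HT3 receptor. Bound counts were measured by filtration and scintillation at 1 h; loss of signal versus DMSO.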
# [4] = NVS_IC_rCaBTZCHL: NovaScreen (NVS) Ion Channel Assay for Calcium Channel, Type L, Benzothiazepine Site (CaBTZCHL) (AID 2283337)
# Procedure, shortened: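 Test chemicals were added to rat cortical membranes and incubated 1.5 h with a tritiated or iodinated radioligand for the benzothiazepine site. Bound ligand was separated by filtration and counted. Actives from the 25 uM duplicate screen were retested in concentration series.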
# [5] = NVS_IC_rCaDHPRCh_L: NovaScreen (NVS) Ion Channel Assay for rat Calcium Channel, Type L, Dihydropyridine Site (CaDHPRCh_L) (AID 2283320)
# Procedure, shortened: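 Rat cortex membrane preparation; dihydropyridine-site radioligand displacement read 1 h post-dose by filtration and scintillation. Primary single-point screen 25 uM in duplicate, then concentration series to 50 uM maximum; DMSO as negative control.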
# [6] = target: rat Thyrotropin Releasing Hormone Receptor (TRH), Trhr (gene 25570) (UniProt Q01717); assay: NVS_GPCR_rTRH: NovaScreen (NVS) G Protein-Coupled Receptor Assay for rat Thyrotropin Releasing Hormone Receptor (TRH) (AID 2283329);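 also: hit means lower bound tracer signal versus DMSO baseline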
# Procedure, shortened: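 Test compounds are screened at 25 uM in duplicate against radioligand binding in rat forebrain membranes, with active pairs followed up over a concentration range. Detection uses filter-based radiodetection after a 4 h exposure.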
# [7] = target: rat Peripheral-type Benzodiazepine Receptor (PBR), Tspo (gene 24230) (UniProt P16257); assay: NVS_MP_rPBR: NovaScreen (NVS) Membrane Protein Assay for rat Peripheral-type Benzodiazepine Receptor (PBR) (AID 2283335)
# Procedure, shortened: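 Competitive displacement of specific radioligand from rat kidney membrane PBR, read by filtration and scintillation after 1 h. Compounds first tested at 25 uM in duplicate, then in concentration series; signal loss relative to DMSO.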
# [8] = target: Voltage-gated inwardly rectifying potassium channel KCNH2 (Homo sapiens) (UniProt Q12809); assay: NVS_IC_hKhERGCh: NovaScreen (NVS) Ion Channel Assay for human Potassium Channel ERG (KhERGCh) (AID 2283333)
# Procedure, shortened: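 Membranes from CHO cells expressing human ERG; displacement of radioligand measured by filtration and scintillation after 0.75 h. Single-concentration duplicate screen at 25 uM, then concentration-response for actives; DMSO baseline.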
# [9] = target: bovine Gamma-Aminobutyric Acid Type A Receptor Agonist (GABAR Agonist), GABRA1 (gene 780973) (UniProt P08219); assay: NVS_LGIC_bGABAR_Agonist: NovaScreen (NVS) Ligand-Gated Ion Channel Assay for bovine Gamma-Aminobutyric Acid Type A Receptor Agonist (GABAR Agonist) (AID 2283338)
# Procedure, shortened: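 Radioligand binding to bovine cerebellar membranes in agonist format, read by filter-based scintillation counting after 1 h. Primary screen in duplicate at 25 uM, with actives followed in concentration series. Gain of signal versus DMSO.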
# [10] = target: rat Gamma-Aminobutyric Acid Type A Receptor, Non-Selective (GABAR-NonSelective), Gabra1 (gene 29705) (UniProt P62813); assay: NVS_LGIC_rGABAR_NonSelective: NovaScreen (NVS) Ligand-Gated Ion Channel Assay for rat Gamma-Aminobutyric Acid Type A Receptor, Non-Selective (GABAR-NonSelective) (AID 2283326)
# Procedure, shortened: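 Compounds were first screened in duplicate at 25 uM, with actives run as singleton concentration series (max 50 uM). Binding of a radioligand to rat whole-brain GABA-A preparation was measured by filtration and scintillation counting after 1 h, DMSO baseline.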
# [11] = target: Small conductance calcium-activated potassium channel protein 1 (Rattus norvegicus) (UniProt P70606); assay: NVS_IC_rKCaCh: NovaScreen (NVS) Ion Channel Assay for rat Potassium Channel, Ca2+ Act., VI (KCaCh) (AID 2283336)
# Procedure, shortened: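 Filter-based scintillation counting of radioligand bound to rat forebrain membrane preparations, measured 1 h after compound addition. Primary screen used 25 uM in duplicate, with concentration-response follow-up; signal decrease relative to DMSO marks activity.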
# [12] = target: Glutamate receptor ionotropic, kainate 1 (Rattus norvegicus) (UniProt P22756); assay: NVS_IC_rKAR: NovaScreen (NVS) Ion Channel Assay for rat Kainic Acid Receptors (KAR) (AID 2283334; active = hit-call score of the fitted dose curve at least 0.9, where 1 is the maximum; inactive = score below 0.9)
# Procedure, shortened: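 Rat forebrain membrane preparation incubated 1 h with radioligand and test chemical; bound signal read by filtration and scintillation. Single-concentration screen at 25 uM, then concentration series to 50 uM maximum.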
# [13] = target: rat Glutamate, MK-801 Agonist Site (GluNMDA_MK801), Grin1 (gene 24408) (UniProt P35439); assay: NVS_LGIC_rGluNMDA_MK801_Agonist: NovaScreen (NVS) Ligand-Gated Ion Channel Assay for rat Glutamate, MK-801 Agonist Site (GluNMDA_MK801) (AID 2283340)
# Procedure, shortened: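 Rat forebrain membrane preparation; MK-801-site radioligand binding read by filtration and scintillation after 1.5 h. Single-point 25 uM duplicate screen, followed by singleton concentration series to 50 uM max; DMSO baseline.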
# [14] = target: rat Glycine Receptor, Strychnine-sensitive (GlyRStrySens), Glra1 (gene 25674) (UniProt P07727); assay: NVS_LGIC_rGlyRStrySens: NovaScreen (NVS) Ligand-Gated Ion Channel Assay for rat Glycine Receptor, Strychnine-sensitive (GlyRStrySens) (AID 2283341)
# Procedure, shortened: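 Radioligand displacement on rat spinal cord membranes, 1 hr, filter scintillation read-out. Single-concentration duplicate screen at 25 uM; chemicals meeting threshold (e.g., 30% inhibition) rerun in concentration-response up to 50 uM. Loss of binding fitted versus DMSO.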
# [15] = target: bovine Gamma-Aminobutyric Acid Type A Receptor BDZ, alpha 5 site (GABARa5), GABRA5 (gene 523515) (UniProt Q08E50); assay: NVS_LGIC_bGABARa5: NovaScreen (NVS) Ligand-Gated Ion Channel Assay for bovine Gamma-Aminobutyric Acid Type A Receptor BDZ, alpha 5 site (GABARa5) (AID 2283323)
# Procedure, shortened: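 Tested first in duplicate at a single 25 uM, with hits re-run in concentration series to a 50 uM maximum. Bovine hippocampal membranes; specific radioligand displacement measured by filter scintillation counting 1 hr post-dose.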
# [16] = target: rat Glutamate, AMPA Site (AMPA), Gria1 (gene 50592) (UniProt P19490); assay: NVS_LGIC_rAMPA: NovaScreen (NVS) Ligand-Gated Ion Channel Assay for rat Glutamate, AMPA Site (AMPA) (AID 2283324)
# Procedure, shortened: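 Screening at 25 uM in duplicate preceded concentration series reaching 50 uM for qualifying compounds. Radioligand displacement on rat forebrain membranes, 1 h, filter-based scintillation readout; reduced binding relative to DMSO.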
# [17] = target: human Constitutive Androstane Receptor (CAR), NR1I3 (gene 9970) (UniProt Q14994); assay: NVS_NR_hCAR_Agonist: NovaScreen (NVS) Nuclear Receptor Binding Assay for human Constitutive Androstane Receptor Agonism (CAR) (AID 2283328)
# Procedure, shortened: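 Actives from a 25 uM duplicate screen were retested in singleton concentration series to 50 uM max. Biochemical TR-FRET assay on extracted CAR protein measured 1 h post-dose, with signal increase over DMSO control.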
# [18] = target: rat Glutamate, NMDA Agonist Site (GluNMDA), Grin1 (gene 24408) (UniProt P35439); assay: NVS_LGIC_rGluNMDA_Agonist: NovaScreen (NVS) Ligand-Gated Ion Channel Assay for rat Glutamate, NMDA Agonist Site (GluNMDA) (AID 2283327)
# Procedure, shortened: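 Radioligand displacement at the agonist site on rat forebrain membrane preparations, read by filter scintillation after 1 h. Chemicals were first run at 25 uM in duplicate; those passing threshold were titrated to a 50 uM maximum.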
# [19] = target: human Androgen Receptor (AR), AR (gene 367) (UniProt P10275); assay: NVS_NR_hAR: NovaScreen (NVS) Nuclear Receptor Binding Assay for human Androgen Receptor (AR) (AID 2283332)
# Procedure, shortened: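 Radioligand competitive binding, scintillation read-out, in cell-free extract from LnCAP, measured 20 h after dosing. Screened first in duplicate at 25 uM, then concentration series for actives; activity fitted against DMSO.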
# Chain of Voltage-gated inwardly rectifying potassium channel KCNH2 (Homo sapiens) (Q12809 whole entry, looked up): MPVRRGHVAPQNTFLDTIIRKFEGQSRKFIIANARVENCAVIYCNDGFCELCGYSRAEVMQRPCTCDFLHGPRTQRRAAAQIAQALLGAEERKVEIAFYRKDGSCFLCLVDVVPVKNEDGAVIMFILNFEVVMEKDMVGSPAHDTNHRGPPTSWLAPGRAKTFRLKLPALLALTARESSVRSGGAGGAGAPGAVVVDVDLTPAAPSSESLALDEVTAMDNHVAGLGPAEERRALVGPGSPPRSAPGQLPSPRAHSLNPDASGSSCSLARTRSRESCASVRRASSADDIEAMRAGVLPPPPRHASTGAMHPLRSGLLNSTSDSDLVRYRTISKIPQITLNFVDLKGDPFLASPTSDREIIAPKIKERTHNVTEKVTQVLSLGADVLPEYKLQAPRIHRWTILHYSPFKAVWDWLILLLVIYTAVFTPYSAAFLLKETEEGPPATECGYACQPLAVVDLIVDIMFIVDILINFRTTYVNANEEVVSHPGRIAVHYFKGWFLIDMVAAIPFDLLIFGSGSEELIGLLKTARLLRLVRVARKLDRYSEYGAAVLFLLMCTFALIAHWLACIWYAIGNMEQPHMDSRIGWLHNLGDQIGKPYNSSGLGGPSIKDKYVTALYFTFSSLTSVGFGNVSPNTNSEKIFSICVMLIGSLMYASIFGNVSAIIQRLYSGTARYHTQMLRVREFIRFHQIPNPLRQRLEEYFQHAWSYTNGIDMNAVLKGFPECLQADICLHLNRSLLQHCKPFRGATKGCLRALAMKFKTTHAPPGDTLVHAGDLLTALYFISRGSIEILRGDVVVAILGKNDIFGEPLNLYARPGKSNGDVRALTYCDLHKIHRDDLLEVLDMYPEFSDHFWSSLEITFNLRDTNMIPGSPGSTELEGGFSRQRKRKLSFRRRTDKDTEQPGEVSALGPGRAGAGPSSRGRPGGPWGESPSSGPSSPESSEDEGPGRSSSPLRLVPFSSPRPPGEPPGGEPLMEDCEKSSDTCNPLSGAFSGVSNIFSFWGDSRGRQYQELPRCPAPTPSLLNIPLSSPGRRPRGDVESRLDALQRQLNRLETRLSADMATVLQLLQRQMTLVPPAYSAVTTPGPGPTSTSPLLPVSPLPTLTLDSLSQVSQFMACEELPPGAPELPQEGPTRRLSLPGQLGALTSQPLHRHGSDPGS
# Chain of human Serotonin, 5-Hydroxytryptamine Receptor 3 (5HT3), HTR3A (gene 3359) (P46098 whole entry, looked up): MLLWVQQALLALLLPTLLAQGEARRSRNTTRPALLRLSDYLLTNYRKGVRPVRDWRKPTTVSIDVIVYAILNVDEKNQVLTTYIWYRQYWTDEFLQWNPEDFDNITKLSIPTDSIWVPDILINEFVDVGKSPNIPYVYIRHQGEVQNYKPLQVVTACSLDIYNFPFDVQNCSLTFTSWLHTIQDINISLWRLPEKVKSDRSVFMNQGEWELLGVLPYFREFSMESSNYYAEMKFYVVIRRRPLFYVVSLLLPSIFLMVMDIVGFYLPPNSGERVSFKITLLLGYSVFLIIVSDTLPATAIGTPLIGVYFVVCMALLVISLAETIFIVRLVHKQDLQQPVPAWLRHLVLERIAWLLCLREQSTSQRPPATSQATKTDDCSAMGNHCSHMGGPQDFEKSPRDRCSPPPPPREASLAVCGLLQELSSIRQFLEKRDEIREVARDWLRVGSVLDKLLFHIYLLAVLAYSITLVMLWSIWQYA
# Chain of rat Gamma-Aminobutyric Acid Type A Receptor, Non-Selective (GABAR-NonSelective), Gabra1 (gene 29705) (P62813 whole entry, looked up): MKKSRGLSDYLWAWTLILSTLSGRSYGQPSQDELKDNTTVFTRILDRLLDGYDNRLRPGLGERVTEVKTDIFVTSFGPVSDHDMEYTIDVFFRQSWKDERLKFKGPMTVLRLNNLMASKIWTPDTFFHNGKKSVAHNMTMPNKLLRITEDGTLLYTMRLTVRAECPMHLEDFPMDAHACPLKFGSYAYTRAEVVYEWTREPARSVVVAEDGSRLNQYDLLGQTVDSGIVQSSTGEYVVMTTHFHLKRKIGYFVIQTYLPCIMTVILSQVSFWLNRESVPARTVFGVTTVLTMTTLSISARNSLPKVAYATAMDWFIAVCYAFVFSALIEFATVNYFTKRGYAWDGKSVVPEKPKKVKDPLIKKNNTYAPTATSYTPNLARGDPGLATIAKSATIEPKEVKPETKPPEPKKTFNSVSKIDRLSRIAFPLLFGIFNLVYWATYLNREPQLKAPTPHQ
# Chain of rat Opioid Receptor, Non-selective Binding, Oprm1 (gene 25601) (P33535 whole entry, looked up): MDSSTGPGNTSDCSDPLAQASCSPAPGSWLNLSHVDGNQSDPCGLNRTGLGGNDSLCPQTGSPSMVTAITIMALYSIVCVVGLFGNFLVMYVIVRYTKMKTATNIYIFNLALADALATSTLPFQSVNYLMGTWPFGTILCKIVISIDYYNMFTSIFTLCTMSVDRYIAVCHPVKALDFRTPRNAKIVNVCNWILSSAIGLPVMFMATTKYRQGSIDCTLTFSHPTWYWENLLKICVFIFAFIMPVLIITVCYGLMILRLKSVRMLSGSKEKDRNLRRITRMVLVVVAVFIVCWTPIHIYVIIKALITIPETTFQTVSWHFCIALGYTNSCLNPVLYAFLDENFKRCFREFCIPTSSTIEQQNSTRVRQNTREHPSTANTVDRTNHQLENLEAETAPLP
# Chain of Small conductance calcium-activated potassium channel protein 1 (Rattus norvegicus) (P70606 whole entry, looked up): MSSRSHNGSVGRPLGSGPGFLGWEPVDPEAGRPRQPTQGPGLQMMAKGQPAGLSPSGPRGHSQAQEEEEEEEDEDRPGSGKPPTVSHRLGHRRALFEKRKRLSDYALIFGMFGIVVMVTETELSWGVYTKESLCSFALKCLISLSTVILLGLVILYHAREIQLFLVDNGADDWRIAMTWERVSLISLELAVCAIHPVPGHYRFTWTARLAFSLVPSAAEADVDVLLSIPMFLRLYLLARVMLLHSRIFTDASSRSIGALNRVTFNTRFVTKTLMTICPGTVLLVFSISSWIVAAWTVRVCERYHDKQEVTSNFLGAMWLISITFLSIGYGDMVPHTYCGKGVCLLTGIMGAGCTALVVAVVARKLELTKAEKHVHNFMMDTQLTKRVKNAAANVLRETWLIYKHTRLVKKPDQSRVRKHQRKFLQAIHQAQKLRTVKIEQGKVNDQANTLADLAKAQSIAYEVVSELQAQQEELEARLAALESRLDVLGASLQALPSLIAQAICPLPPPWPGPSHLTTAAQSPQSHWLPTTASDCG
# Chain of rat Peripheral-type Benzodiazepine Receptor (PBR), Tspo (gene 24230) (P16257 whole entry, looked up): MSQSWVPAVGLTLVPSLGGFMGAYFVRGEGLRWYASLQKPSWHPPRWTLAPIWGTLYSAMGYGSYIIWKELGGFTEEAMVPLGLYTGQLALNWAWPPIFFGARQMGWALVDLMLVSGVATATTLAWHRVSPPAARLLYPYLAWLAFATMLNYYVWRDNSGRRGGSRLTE
# Chain of rat Glutamate, AMPA Site (AMPA), Gria1 (gene 50592) (P19490 whole entry, looked up): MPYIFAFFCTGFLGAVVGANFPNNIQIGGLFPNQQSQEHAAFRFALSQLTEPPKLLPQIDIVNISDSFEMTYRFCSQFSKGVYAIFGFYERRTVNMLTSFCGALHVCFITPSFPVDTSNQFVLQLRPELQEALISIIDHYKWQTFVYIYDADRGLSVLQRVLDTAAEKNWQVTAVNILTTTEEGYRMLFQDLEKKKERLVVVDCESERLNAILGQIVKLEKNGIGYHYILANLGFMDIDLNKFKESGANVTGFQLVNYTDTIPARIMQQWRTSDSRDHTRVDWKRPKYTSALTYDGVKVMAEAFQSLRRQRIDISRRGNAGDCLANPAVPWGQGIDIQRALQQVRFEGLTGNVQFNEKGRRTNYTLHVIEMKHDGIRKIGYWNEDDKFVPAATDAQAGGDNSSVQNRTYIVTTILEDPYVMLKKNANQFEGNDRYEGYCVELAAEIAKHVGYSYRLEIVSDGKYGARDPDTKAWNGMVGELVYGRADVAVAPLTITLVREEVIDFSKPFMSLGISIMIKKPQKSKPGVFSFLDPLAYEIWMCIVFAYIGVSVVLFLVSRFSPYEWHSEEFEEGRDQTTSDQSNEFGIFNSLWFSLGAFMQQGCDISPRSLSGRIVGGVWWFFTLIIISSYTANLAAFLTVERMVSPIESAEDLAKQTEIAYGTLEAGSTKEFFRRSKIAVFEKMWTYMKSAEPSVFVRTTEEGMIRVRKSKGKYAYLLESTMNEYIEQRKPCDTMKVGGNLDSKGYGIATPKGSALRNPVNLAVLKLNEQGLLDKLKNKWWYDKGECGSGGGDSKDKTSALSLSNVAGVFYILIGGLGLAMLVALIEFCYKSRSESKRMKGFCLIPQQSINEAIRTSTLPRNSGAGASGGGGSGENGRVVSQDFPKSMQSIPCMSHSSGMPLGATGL
# Chain of Glutamate receptor ionotropic, kainate 1 (Rattus norvegicus) (P22756 whole entry, looked up): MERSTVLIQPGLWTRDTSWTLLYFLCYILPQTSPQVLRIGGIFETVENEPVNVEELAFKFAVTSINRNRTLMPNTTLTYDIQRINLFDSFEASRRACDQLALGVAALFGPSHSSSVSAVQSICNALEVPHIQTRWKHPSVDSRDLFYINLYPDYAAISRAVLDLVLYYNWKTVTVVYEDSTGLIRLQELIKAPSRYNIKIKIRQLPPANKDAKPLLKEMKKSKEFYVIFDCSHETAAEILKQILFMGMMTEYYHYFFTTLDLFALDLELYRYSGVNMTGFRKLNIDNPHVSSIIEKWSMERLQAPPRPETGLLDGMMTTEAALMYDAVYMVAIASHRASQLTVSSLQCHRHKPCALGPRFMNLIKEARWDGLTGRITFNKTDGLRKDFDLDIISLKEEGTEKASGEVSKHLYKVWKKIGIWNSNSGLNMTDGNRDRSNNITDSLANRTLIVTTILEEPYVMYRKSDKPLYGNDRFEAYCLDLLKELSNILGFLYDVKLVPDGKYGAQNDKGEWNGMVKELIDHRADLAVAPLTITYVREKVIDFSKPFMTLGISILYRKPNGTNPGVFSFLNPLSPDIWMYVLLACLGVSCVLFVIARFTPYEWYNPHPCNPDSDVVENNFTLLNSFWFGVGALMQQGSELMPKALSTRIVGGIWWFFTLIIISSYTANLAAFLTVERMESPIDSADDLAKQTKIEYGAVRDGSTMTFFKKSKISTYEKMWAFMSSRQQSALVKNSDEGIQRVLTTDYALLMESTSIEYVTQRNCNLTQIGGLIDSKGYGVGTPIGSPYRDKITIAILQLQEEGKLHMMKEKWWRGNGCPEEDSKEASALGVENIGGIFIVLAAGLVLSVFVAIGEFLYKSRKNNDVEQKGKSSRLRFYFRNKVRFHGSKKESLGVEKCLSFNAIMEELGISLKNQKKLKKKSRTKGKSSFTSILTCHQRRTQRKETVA
compound,measurement,setting,value
Clc1cc(Cl)c2c(c1)N=C1CCCCCN1C2,AC50,[1],7.31 µM (active)
same,AC50,[2],6.64 µM (active)
same,AC50,[3],12.5 µM (active)
same,outcome,[4],inactive
O=C1c2ccccc2C(=O)N1CCc1noc(-c2ccc(CN3CCCCCC3)s2)n1,AC50,[1],21.1 µM (active)
same,AC50,[5],6.2 µM (active)
same,AC50,[2],13.4 µM (active)
same,outcome,[6],inactive
same,outcome,[7],inactive
same,AC50,[4],7.22 µM (active)
CCN(CC)C(=O)c1cc(S(=O)(=O)Cc2ccccc2)c(N2CCC(c3ccccc3)CC2)cc1N(CC)CCN(C)C,outcome,[1],inactive
same,AC50,[2],0.419 µM (active)
same,AC50,[8],6.17 µM (active)
same,AC50,[4],0.214 µM (active)
same,outcome,[9],inactive
CCN(Cc1cccnc1)C(=O)c1cccc(Cl)c1[C@]1(C)C(=O)N(Cc2ccc(OC)cc2OC)c2ccc(Cl)cc21,AC50,[1],5.25 µM (active)
same,AC50,[5],5.48 µM (active)
same,AC50,[2],17.5 µM (active)
same,AC50,[10],16.8 µM (active)
same,AC50,[7],1.69 µM (active)
same,outcome,[11],inactive
same,AC50,[4],12.6 µM (active)
CCOC(=O)O[C@H](C)OC(=O)c1ccc2c(c1)cc(C(=O)NC1CCN(C(C)C)CC1)n2Cc1cc(-c2ccc(Cl)s2)on1,AC50,[5],9.36 µM (active)
same,AC50,[2],9.62 µM (active)
same,outcome,[3],inactive
same,AC50,[8],0.925 µM (active)
same,AC50,[4],9.12 µM (active)
same,AC50,[9],11.8 µM (active)
CCCCCCCCN(C)CCCCCCCC,AC50,[5],16.4 µM (active)
same,AC50,[2],11.8 µM (active)
same,outcome,[8],inactive
same,outcome,[12],inactive
same,outcome,[4],inactive
COc1ccc2cc(S(=O)(=O)N[C@H](CC(=O)N[C@H](Cc3ccc(CN4[C@H](C)CCC[C@@H]4C)cc3)C(=O)N(C)C(C)C)c3ccc4c(c3)OCO4)ccc2c1,AC50,[1],17.7 µM (active)
same,AC50,[5],21.5 µM (active)
same,AC50,[2],5.03 µM (active)
same,AC50,[10],11.2 µM (active)
same,AC50,[8],1.21 µM (active)
same,outcome,[11],inactive
same,AC50,[4],3.52 µM (active)
same,outcome,[13],inactive
same,AC50,[14],128 nM (active)
CC(C)(O)c1ccc(CNC(=O)c2cccnc2Oc2ccc3nonc3c2)cc1,outcome,[15],inactive
same,outcome,[3],inactive
CCCCOC(=O)c1ccc(O)cc1,outcome,[16],inactive
same,outcome,[17],inactive
CCCCCCCCCC(=O)O,outcome,[16],inactive
Cc1cc2c(cc1C(F)(F)F)N(C(=O)Nc1ccc(Oc3cccnc3C)nc1)CC2,AC50,[10],8.52 µM (active)
OC12N=C(c3ccccc3)SC1Cc1cc(Cl)ccc12 (configuration not stated),AC50,[10],2.62 µM (active)
same,outcome,[11],inactive
O=C1O[C@H]([C@@H](O)CO)C(O)=C1O,outcome,[18],inactive
O=C(O)Cn1c(=O)n(Cc2ccc(Br)cc2F)c(=O)c2ccc(Cl)cc21,outcome,[18],inactive
Cc1c2ccccc2c(C)c2c1ccc1ccccc12,outcome,[17],inactive
O=c1c(-c2ccc(O)cc2)coc2cc(O)cc(O)c12,outcome,[19],inactive
CCCCCCCCCCCC[N+](C)(C)C,AC50,[8],10.2 µM (active)
same,AC50,[4],12.2 µM (active)
CCCC(=O)OCCC(C)C,outcome,[12],inactive

# Source: PubChem BioAssay (EPA / NIEHS)
